# From PubChem BioAssay (NCATS)
# Results filed as inconclusive are left out. Values without a mark were called inactive. Calls of active or inactive are those of the source. Calls follow the shape of the dose curve; as a rule, active = well fitted inhibition curve with a large enough effect; inconclusive = small, poorly fitted or top-dose-only effect; inactive = flat fitted curve, though single readings scatter.
# Assays:
# CRL-7250 = normal cell line; assay: Cytotoxic Profiling of Annotated Libraries Using Quantitative High-Throughput Screening (AID 1296008); conditions: Five cell lines viability, CellTiter-Glo ATP luminescence, 48-72 h; max response: active compounds read low; also: nearly all actives have a fitted effect of over 60% in size
# How it was run: (§1)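 Cells exposed to compounds for 48 or 72 hr at 37 degrees Celsius. Viability read as ATP-coupled luminescence with CellTiter-Glo after 10 min at room temperature.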
# HEK293 = assay: as above; conditions: Five cell lines viability, CellTiter-Glo ATP luminescence, 48-72 h; max response: active compounds read low
# How it was run: as §1
# % is scaled to controls: 0 for no effect and ±100 for the full control effect; potency is read from the fitted curve at half-maximal effect.
compound,measurement,setting,value
CO[C@H]1O[C@@H]2O[C@]3(C)CC[C@H]4[C@H](C)CC[C@@H]([C@H]1C)[C@@]24OO3,max response,CRL-7250,-2.96%
same,Potency,HEK293,10.3 µM (active)
COc1c2c(c(C)c3c1C(=O)OC3)O[C@@]1(C)CC(O)C(C(C)(C)O)[C@](C)(CCC(=O)O)[C@H]1C2 (stereo partly specified),outcome,CRL-7250,inactive
same,max response,HEK293,4.24%
C=CC(C)(O)CC/C=C(\C)C(=O)OC1C(O)C(CO)OC(OC(=O)C23CCC(C)(C)CC2C2=CCC4C5(C)CCC(OC6OC(COC7OCC(OC(C)=O)C(O)C7OC7OC(COC(C)=O)C(O)C(O)C7O)C(O)C(O)C6O)C(C)(C)C5CCC4(C)C2(C)C(O)C3O)C1OC1OCC(OC2OCC(O)C(OC3OCC(O)C(O)C3O)C2O)C(O)C1O (stereo unspecified),max response,CRL-7250,-9.65%
same,max response,HEK293,-3.37%
CC[C@H](CO)Nc1nc(NCc2ccc(-c3ccccn3)cc2)c2ncn(C(C)C)c2n1,Potency,CRL-7250,0.092 µM (active)
same,Potency,HEK293,0.206 µM (active)
OC[C@H]1O[C@@H](OCCc2ccccc2)[C@H](O[C@@H]2OC[C@](O)(CO)[C@H]2O)[C@@H](O)[C@@H]1O,max response,CRL-7250,-6.82%
same,max response,HEK293,-11.4%
C[C@H]1Oc2cc(cnc2N)-c2c(nn(C)c2C#N)CN(C)C(=O)c2ccc(F)cc21,Potency,CRL-7250,0.0366 µM (active)
same,max response,HEK293,-113%
CN(C)c1nc(NC2CCC(NCCc3ccc(Br)cc3OC(F)(F)F)CC2)nc2ccccc12 (stereo unspecified),Potency,CRL-7250,18.4 µM (active)
same,Potency,HEK293,5.17 µM (active)
c1cc(OCCCN2CCCCC2)ccc1CN1CCCCC1,max response,CRL-7250,-3.26%
same,max response,HEK293,-18.4%
O=C(O)c1ccc(CN2CCC(CN[C@@H]3C[C@H]3c3ccccc3)CC2)cc1,max response,CRL-7250,-10.5%
same,max response,HEK293,-15.7%
CCc1cccc(CC)c1NC(=O)c1nn(C)c2c1CCc1cnc(Nc3ccc(C(=O)NC4CCN(C)CC4)cc3OC(F)(F)F)nc1-2,max response,CRL-7250,-0.147%
same,Potency,HEK293,1.78 µM (active)
Cc1ccccc1CN1C2=NCCN2C(=O)C2=C1CCN(Cc1ccccc1)C2,max response,CRL-7250,-16.8%
same,max response,HEK293,-7.79%
C=CC1C(OC2OC(CO)C(O)C(O)C2O)OC=C(C(=O)OC)C1CC1CC(=O)CC(CCc2ccc(O)cc2)O1 (stereo unspecified),max response,CRL-7250,3.27%
same,max response,HEK293,-3.27%
COc1ccc([C@@H]2OC[C@H]3[C@@H]2CO[C@@H]3c2ccc(OC3OC(CO)C(O)C(O)C3O)c(OC)c2)cc1OC (stereo partly specified),max response,CRL-7250,-6.62%
same,max response,HEK293,-3.32%
Cc1ccc(Cc2c(C)nc3nc(SCC(=O)NCCN4CCNCC4)nn3c2C)cc1,outcome,CRL-7250,inactive
same,max response,HEK293,2.24%
CC(C)(C)NCCCNC(=O)c1cccc(Br)c1,outcome,CRL-7250,inactive
same,max response,HEK293,0.813%
CNS(=O)(=O)CC1CCC(N(C)c2ncnc3[nH]ccc23)CC1 (stereo unspecified),max response,CRL-7250,2.42%
same,max response,HEK293,-8.69%
C[C@@H]1CC[C@]2(C(=O)O[C@@H]3O[C@H](CO)[C@@H](O)[C@H](O)[C@H]3O)CC[C@]3(C)C(=CCC4[C@@]5(C)C[C@@H](O)[C@H](O)[C@@](C)(C(=O)O[C@H]6[C@H](O)C[C@@]7(C)C(CC[C@]8(C)C7CC=C7[C@H]9[C@](C(=O)O[C@@H]%10O[C@H](CO)[C@@H](O)[C@H](O)[C@H]%10O)(CC[C@@H](C)[C@@]9(C)O)CC[C@]78C)[C@@]6(CO)C(=O)O)C5CC[C@]43C)[C@@H]2[C@]1(C)O (stereo partly specified),outcome,CRL-7250,inactive
same,max response,HEK293,-9.28%
COc1cc(O)cc(C)c1C(=O)OC1C(CO)OC(OC2C(O)C(O)C(O)C(O)C2O)C(O)C1O (stereo unspecified),max response,CRL-7250,-0.0302%
same,max response,HEK293,4.85%
COc1ccc(CCO[C@@H]2O[C@H](CO[C@@H]3OC[C@H](O)[C@H](O)[C@H]3O)[C@@H](O)[C@H](O)[C@H]2O)cc1,max response,CRL-7250,-3.54%
same,max response,HEK293,-0.354%
C=C1CC[C@@H]2[C@](C)(CO[C@@H]3O[C@H](CO)[C@@H](O)[C@H](O)[C@H]3O)[C@H](O)CC[C@@]2(C)[C@@H]1C/C=C1/C(=O)OC[C@H]1O,max response,CRL-7250,4.42%
same,max response,HEK293,-4.02%
CS(=O)(=O)N(CC(=O)NCC1CC1)c1cc(C(F)(F)F)ccc1Cl,max response,CRL-7250,-0.912%
same,max response,HEK293,0.809%
C=C1C(=O)OC2C1CCC(=C)C1CC(OC(C)=O)C(=C)C12 (stereo unspecified),Potency,CRL-7250,18.4 µM (active)
same,Potency,HEK293,11.6 µM (active)
Cc1noc(=O)c2ccc(NC(=O)C(O)(CC(C)(C)c3cccc4c3OCC4)C(F)(F)F)cc12 (stereo unspecified),max response,CRL-7250,3.52%
same,max response,HEK293,-10.8%
